Screening results: PubChem, National Center for Advancing Translational Sciences (NCATS)
TDP1 cell noCPT – qHTS for Inhibitors of human tyrosyl-DNA phosphodiesterase 1 (TDP1): qHTS in cells in absence of CPT; DT40 Tdp1-/- hTDP1 cells, no CPT, ATP luminescence, 48 h; Potency, µM (series often up to 46.2 µM), actives largely listed as inhibitors; 15% of 420,000 active; also: nearly all actives have a fitted effect of over 55% in size
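Seeded 400 DT40-hTDP1 cells/well (vehicle DMSO, no 20 nM CPT); pinned compounds; ≥48 hr at 37 °C; CellTiter-Glo luminescence as viability measure.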
ATXN2 expr inh – Primary qHTS for Inhibitors of ATXN expression; AID 1745845, 2022; 0.72% of 360,000 active; Potency, µM (series often up to 57 µM), usual class: inhibitors; HEK-293 ATXN2-luciferase reporter, luminescence, 24 h; also: nearly all actives have a fitted effect of over 55% in size
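ATXN2-luciferase reporter cells (luciferase flanked by upstream and downstream ATXN2 gene portions) were treated 24 h at 37 °C with compounds at up to 57 uM. SteadyGlo luminescence gave expression; GF-AFC fluorescence gave viability.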
TDP1 cell CPT – qHTS for Inhibitors of human tyrosyl-DNA phosphodiesterase 1 (TDP1): qHTS in cells in presence of CPT. chicken DT40 Tdp1-/-;hTDP1 cells + 20 nM CPT, ATP luminescence, 48 h. Potency, µM (highest dose often 46.2 µM), actives largely listed as inhibitors. 12% of 420,000 active. AID 686979, 2013; also: nearly all actives have a fitted effect of over 55% in size
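Chicken DT40 Tdp1-/- cells complemented with human TDP1, 400 cells/well, exposed to compounds plus 20 nM camptothecin for at least 48 h at 37 C; viability read as ATP content by CellTiter-Glo luminescence.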
ATXN viability – Viability Counterscreen for Primary qHTS for Inhibitors of ATXN expression; S2 cells (HEK-293 line with an ATXN2-luciferase reporter) viability, CellTiter-Fluor protease fluorescence, 24 h; Potency, µM (titrated, usually from 56.7 µM), actives largely listed as cytotoxic; 0.49% of 400,000 active; AID 651635, 2014; also: nearly all actives have a fitted effect of over 40% in size
TGFb SMAD3 inh – qHTS for Inhibitors of TGF-b; 1.2% of 410,000 active; AID 588855, 2011; HepG2 CAGA-GFP TGF-b/SMAD3 reporter, GFP fluorescence, 18 h; TGF-beta stimulated, 500 pg/mL final; Potency, µM (doses to about 46.1 µM), hits mostly inhibitors; also: nearly all actives have a fitted effect of over 65% in size
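HEPG2 CAGA-GFP, 1000 cells/well; 2 h settle, 37 C; cpd via pin tool; TGF-b 500 pg/mL final; 18 h, 37 C; GFP imaging ex488/em500-530; %Activity normalised to -TGF-b and +DMSO controls; CRC fit, curve class.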
HepG2 tox – qHTS for Inhibitors of TGF-b: Cytotox Counterscreen; HepG2 CAGA-GFP viability, ATP luminescence, 18 h; Potency, µM (titrated, usually from 46.1 µM), usual class: cytotoxic; 0.76% of 410,000 active
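CellTiter-Glo luminescence gave cytotoxicity after 18 hours at 37 degrees C. The cells were HepG2 CAGA-GFP in 1% FBS DMEM, stimulated with 500 pg/mL TGF-beta after compound addition. %Activity was normalised to no-cell wells (complete cell-killing) and DMSO (no toxicity), and curves were fitted and classified.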
A number is an active result; - = inactive; ? = inconclusive; . = not tested or not shown. The list is not random: actives were taken first. Their share in the collection is about 17%. Calls follow the shape of the dose curve; as a rule, active = well fitted curve in the direction sought with a large enough effect; inconclusive = small, poorly fitted or top-dose-only effect, or another doubt; inactive = no such curve, though single readings can be large; an effect the other way counts as inactive or inconclusive.

SMILES	TDP1 cell noCPT	ATXN2 expr inh	TDP1 cell CPT	ATXN viability	TGFb SMAD3 inh	HepG2 tox
CCN1C(=O)[C@H]2[C@@H](c3ccc(-c4ccccc4)c(OC)c3)N[C@@](Cc3ccccc3)(C(=O)OC)[C@H]2C1=O	-	-	-	-	-	-
C=CCOc1nc(-c2ccncc2)nc2ccccc12	?	-	?	-	-	-
CCC1CCCCN1C(=O)c1cc(COc2ccc(-n3cncn3)cc2)on1 (configuration not stated)	16µM	-	18µM	-	-	-
CN(C(=O)Cn1cc([N+](=O)[O-])ccc1=O)C1CCCCC1	-	-	-	-	-	-
CCn1nc(NC(=O)c2ccco2)c2cc3ccccc3nc21	?	-	?	.	-	-
NC(=O)c1nsc(C(=O)N(c2cccc(F)c2)C(C(=O)NC2CCCC2)c2ccc(O)cc2)c1N (configuration not stated)	-	-	-	-	-	-
O=C1C=C(c2cccc(Br)c2)C[C@@H](c2ccc3c(c2)OCO3)C1	23µM	-	?	-	-	-
COc1ccc(N(C)S(=O)(=O)c2cccc(C(=O)NCc3ccc4c(c3)OCO4)c2)cc1	?	-	?	-	-	-
NC1=NC[C@H](Cc2ccc(O)cc2)N1CCCCC1CCCCC1	2.6µM	?	4.6µM	?	?	-
COc1cc(C(=O)NC(=S)Nc2cccc3nc(C)ccc23)cc(OC)c1OC	-	-	-	-	-	-
Cc1cccc(/C=C(\C#N)c2nc3ccccc3c(=O)[nH]2)c1	?	-	?	-	-	-
COc1cnc(SCCC(F)=C(F)F)[nH]c1=O	-	-	-	-	-	-
COc1ccc(C2Nc3ccc(NC(C)=O)cc3C(=O)N2Cc2cccc(Cl)c2)cc1COc1ccc(NC(C)=O)cc1 (configuration not stated)	10µM	.	13µM	.	.	.
CN1CCCCC1(C)C(=O)NCc1ccc(C(C)(C)C)cc1 (configuration not stated)	-	-	-	-	-	-
O=C1Nc2ccc(Br)cc2/C1=C/C(=O)c1ccccc1	4.6µM	?	5.8µM	?	?	-
COc1cc(Nc2nc3ccc(Cl)cc3nc2-n2nc(C)cc2C)cc(OC)c1	-	-	-	-	?	-
Cc1ccc2c(C(=O)N3CCN(c4ccccc4)CC3)cc(-c3cccnc3)nc2c1C	13µM	-	?	-	-	-
CN(C)c1ccc(C=C2SC(=S)NC2=O)cc1	?	-	-	-	-	-
OCCC1CN(Cc2cccn2-c2cccnc2)CCN1C1CCCC1 (configuration not stated)	-	-	-	-	-	-
Cc1cc(Cl)ccc1OCCCC(=O)OCC(=O)Nc1cccc(S(N)(=O)=O)c1	-	-	-	-	-	-
COc1ccc(C(=O)c2ccc(OC)c(Br)c2)cc1Br	21µM	-	18µM	-	-	-
COc1cc(/C=C(\C#N)C(=O)NCC2CCCO2)ccc1OCC(N)=O (configuration not stated)	-	-	-	-	-	10µM
S=C(NCc1ccccc1)Nc1cccc2cnccc12	18µM	?	12µM	-	-	-
COC(=O)[C@@H]1[C@H]2C[C@@H]3c4[nH]c5ccccc5c4CCN3C[C@@H]2CC[C@@H]1O	.	-	.	.	.	.
COc1ccc(C2CC(c3ccccc3)=NN2C(=O)c2cccs2)cc1 (configuration not stated)	?	-	23.1µM	-	-	-
